# Test results published in PMC7862700, “An all-to-all approach to the identification of sequence-specific readers for epigenetic DNA modifications on cytosine”.
# What was measured:
# Experiment in all cases: DAPPL (digital affinity profiling via proximity ligation, sequencing); 10 mM Tris-HCl pH 7.5, 50 mM NaCl, 1 mM DTT, 4% glycerol, room temperature, 30 min; GST-TFs on glutathione beads, 16-mer random dsDNA library, 0.1% formaldehyde crosslink after washing; high values mean tight binding
# FEV = target: T1, FEV (Homo sapiens, UniProt Q99581 1-238); conditions: protein: recombinant; tags: N-terminal GST; dsDNA, one strand shown
# T1 sequence: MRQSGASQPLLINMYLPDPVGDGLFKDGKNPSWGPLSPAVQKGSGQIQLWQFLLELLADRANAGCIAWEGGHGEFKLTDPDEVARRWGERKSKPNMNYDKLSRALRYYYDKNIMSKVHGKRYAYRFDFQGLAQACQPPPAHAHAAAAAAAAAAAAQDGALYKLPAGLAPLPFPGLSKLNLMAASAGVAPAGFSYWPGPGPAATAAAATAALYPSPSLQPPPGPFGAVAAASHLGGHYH
# Summary of the method: (§1)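 Human transcription factors fused to GST were expressed in yeast, captured on glutathione beads, given DNA barcodes and pooled with a GST-only negative control. Pools were incubated with 200 nmole of a 16-mer random double-stranded DNA library in Tris/NaCl/DTT/glycerol buffer at room temperature for 30 min. They were then washed, crosslinked with 0.1% formaldehyde, proximity-ligated (BsaI/T4 ligase, 1 h, 37 °C), PCR-amplified and sequenced on an Illumina NextSeq500. Binding signal is each 6-mer's read frequency for a factor divided by its frequency for the GST control.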
# ETV5 = ETV5 (Homo sapiens, UniProt P41161 1-510); conditions: protein: recombinant; tags: N-terminal GST; dsDNA, one strand shown
# Sequence of ETV5 (P41161 whole entry): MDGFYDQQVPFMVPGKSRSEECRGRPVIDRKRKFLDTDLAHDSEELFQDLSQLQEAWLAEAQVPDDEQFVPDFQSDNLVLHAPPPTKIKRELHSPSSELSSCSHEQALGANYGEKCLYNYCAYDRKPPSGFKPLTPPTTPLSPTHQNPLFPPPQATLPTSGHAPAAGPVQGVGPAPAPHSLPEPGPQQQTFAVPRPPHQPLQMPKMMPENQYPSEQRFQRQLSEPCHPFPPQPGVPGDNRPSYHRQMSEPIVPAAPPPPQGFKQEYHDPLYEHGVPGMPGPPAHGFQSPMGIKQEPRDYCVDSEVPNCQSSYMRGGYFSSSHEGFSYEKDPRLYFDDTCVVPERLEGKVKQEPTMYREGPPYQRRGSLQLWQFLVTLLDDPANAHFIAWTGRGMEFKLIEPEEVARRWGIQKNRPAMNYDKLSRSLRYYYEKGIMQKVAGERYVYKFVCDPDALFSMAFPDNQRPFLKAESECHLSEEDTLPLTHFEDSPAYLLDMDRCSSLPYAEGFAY
# Summary of the method: as §1
# HSF1 = HSF1 (Homo sapiens, UniProt Q00613 1-529); conditions: protein: recombinant; tags: N-terminal GST; chain copies: 3; dsDNA, one strand shown
# Sequence of HSF1 (Q00613 whole entry): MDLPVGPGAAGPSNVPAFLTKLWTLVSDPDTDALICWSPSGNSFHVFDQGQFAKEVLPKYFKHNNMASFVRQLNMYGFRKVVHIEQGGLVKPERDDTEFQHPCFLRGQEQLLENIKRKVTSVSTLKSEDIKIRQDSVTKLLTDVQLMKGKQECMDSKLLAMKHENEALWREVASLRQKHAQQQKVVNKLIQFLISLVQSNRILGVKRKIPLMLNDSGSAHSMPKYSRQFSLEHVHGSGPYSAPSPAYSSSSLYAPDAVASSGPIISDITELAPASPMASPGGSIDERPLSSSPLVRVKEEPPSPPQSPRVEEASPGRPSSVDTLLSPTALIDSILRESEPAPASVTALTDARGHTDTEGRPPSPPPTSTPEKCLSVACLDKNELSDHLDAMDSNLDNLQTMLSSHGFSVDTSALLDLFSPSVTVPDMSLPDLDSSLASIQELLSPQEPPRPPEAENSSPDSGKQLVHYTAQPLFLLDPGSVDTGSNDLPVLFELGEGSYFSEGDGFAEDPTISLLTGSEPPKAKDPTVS
# Summary of the method: as §1
# SPIC = target: T2, SPIC (Homo sapiens, UniProt Q8N5J4 1-248); conditions: protein: recombinant; tags: N-terminal GST; dsDNA, one strand shown
# T2 sequence: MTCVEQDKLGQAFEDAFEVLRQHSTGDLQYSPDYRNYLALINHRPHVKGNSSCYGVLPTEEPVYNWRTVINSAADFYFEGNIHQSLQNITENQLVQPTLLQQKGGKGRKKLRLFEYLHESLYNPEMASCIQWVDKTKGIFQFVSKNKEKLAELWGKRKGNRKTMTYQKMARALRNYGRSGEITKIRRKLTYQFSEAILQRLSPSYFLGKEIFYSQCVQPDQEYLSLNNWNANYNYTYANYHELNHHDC
# Summary of the method: as §1
# ELF4 = ELF4 (Homo sapiens, UniProt Q99607 1-663); conditions: protein: recombinant; tags: N-terminal GST; dsDNA, one strand shown
# Sequence of ELF4 (Q99607 whole entry): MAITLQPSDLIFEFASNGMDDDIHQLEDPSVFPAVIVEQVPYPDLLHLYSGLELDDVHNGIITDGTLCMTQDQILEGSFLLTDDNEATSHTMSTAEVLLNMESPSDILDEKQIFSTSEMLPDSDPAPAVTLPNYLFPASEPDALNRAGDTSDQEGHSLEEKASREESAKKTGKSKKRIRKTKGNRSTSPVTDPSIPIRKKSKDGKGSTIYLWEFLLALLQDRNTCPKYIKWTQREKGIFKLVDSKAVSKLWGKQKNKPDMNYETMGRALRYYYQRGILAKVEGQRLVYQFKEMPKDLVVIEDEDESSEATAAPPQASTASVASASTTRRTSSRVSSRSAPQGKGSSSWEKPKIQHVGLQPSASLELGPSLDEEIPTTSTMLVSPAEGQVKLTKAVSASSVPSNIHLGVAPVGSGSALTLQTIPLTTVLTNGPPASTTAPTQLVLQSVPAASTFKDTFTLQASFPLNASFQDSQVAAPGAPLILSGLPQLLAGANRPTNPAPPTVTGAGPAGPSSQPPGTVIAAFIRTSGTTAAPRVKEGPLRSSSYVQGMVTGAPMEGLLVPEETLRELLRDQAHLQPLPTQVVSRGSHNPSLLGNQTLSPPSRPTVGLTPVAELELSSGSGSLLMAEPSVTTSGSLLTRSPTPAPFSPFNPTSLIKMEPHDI
# Summary of the method: as §1
# ELK4 = target: T3, ELK4 (Homo sapiens, UniProt P28324-2 1-405); conditions: protein: recombinant; tags: N-terminal GST; dsDNA, one strand shown
# T3 sequence: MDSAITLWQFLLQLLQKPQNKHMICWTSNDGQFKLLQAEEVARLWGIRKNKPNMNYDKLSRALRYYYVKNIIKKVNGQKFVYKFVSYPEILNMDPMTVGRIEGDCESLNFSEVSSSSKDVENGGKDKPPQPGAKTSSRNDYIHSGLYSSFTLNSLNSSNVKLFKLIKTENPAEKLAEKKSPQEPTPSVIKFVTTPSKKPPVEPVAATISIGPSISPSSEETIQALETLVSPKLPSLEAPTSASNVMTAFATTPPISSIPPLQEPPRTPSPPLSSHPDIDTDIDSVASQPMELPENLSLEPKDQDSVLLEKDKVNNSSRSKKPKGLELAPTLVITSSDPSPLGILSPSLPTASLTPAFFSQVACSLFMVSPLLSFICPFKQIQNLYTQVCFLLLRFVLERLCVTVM
# Summary of the method: as §1
# ETV2 = target: T4, ETV2 (Homo sapiens, UniProt O00321 1-342); conditions: protein: recombinant; tags: N-terminal GST; dsDNA, one strand shown
# T4 sequence: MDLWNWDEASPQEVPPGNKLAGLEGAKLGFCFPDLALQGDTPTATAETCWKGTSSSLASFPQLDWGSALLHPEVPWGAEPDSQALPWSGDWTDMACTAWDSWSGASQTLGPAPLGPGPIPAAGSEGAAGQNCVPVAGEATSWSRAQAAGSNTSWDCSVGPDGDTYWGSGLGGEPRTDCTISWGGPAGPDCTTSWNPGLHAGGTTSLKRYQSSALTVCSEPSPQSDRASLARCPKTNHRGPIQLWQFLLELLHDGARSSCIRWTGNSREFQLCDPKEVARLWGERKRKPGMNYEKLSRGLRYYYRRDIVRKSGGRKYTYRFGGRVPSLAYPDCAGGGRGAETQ
# Summary of the method: as §1
# ELF3 = target: T5, ELF3 (Homo sapiens, UniProt P78545 1-371); conditions: protein: recombinant; tags: N-terminal GST; dsDNA, one strand shown
# T5 sequence: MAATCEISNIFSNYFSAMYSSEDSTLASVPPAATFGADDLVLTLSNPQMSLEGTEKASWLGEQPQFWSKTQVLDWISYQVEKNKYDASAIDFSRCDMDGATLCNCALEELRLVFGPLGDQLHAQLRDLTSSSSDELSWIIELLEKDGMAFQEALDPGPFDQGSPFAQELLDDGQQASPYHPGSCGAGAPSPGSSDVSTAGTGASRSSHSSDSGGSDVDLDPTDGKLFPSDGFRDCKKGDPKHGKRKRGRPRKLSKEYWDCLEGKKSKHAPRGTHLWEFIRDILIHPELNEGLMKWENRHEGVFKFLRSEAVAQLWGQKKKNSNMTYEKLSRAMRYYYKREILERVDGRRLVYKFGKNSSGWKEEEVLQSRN
# Summary of the method: as §1
# CRX = CRX (Homo sapiens, UniProt O43186 1-299); conditions: protein: recombinant; tags: N-terminal GST; dsDNA, one strand shown
# Sequence of CRX (O43186 whole entry): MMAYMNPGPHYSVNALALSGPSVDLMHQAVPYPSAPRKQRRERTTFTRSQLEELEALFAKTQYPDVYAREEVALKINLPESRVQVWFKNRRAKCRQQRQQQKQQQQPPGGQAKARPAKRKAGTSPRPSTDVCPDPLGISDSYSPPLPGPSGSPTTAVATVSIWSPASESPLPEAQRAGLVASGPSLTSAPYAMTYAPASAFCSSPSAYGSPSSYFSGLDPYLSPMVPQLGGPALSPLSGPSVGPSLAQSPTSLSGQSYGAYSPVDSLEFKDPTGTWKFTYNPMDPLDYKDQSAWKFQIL
# Summary of the method: as §1
# ETV1 = ETV1 (Homo sapiens, UniProt P50549 1-477); conditions: protein: recombinant; tags: N-terminal GST; dsDNA, one strand shown
# Sequence of ETV1 (P50549 whole entry): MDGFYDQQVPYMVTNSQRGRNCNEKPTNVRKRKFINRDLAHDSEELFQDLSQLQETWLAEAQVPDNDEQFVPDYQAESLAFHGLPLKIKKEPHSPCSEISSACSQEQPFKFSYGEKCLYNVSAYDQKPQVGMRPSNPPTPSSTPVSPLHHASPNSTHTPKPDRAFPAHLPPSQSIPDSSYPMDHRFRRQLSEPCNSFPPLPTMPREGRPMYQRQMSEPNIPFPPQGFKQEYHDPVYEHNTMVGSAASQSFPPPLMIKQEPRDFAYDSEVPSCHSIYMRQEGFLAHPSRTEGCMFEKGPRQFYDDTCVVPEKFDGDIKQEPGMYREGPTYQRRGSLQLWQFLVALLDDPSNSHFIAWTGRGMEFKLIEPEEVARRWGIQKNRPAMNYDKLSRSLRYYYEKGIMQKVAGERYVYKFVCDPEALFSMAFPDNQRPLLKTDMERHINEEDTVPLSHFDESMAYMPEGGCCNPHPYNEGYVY
# Summary of the method: as §1
# ERF = target: T6, ERF (Homo sapiens, UniProt P50548 1-548); conditions: protein: recombinant; tags: N-terminal GST; dsDNA, one strand shown
# T6 sequence: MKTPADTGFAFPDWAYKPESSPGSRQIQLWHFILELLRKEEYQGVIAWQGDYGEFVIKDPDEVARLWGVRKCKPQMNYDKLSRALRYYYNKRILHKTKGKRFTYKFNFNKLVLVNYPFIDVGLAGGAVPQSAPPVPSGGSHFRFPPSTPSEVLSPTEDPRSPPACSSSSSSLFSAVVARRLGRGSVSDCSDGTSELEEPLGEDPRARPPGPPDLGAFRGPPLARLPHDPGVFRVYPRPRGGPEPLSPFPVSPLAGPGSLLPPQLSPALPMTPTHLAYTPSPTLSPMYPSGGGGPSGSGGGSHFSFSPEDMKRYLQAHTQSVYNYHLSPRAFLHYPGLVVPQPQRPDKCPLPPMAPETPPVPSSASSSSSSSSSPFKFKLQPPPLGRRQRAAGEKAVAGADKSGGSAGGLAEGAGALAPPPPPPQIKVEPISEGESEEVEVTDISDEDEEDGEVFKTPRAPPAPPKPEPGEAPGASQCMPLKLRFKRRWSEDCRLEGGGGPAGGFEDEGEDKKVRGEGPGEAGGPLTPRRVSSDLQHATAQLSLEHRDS
# Summary of the method: as §1
# ETV3L = target: T7, ETV3L (Homo sapiens, UniProt Q6ZN32 1-361); conditions: protein: recombinant; tags: N-terminal GST; dsDNA, one strand shown
# T7 sequence: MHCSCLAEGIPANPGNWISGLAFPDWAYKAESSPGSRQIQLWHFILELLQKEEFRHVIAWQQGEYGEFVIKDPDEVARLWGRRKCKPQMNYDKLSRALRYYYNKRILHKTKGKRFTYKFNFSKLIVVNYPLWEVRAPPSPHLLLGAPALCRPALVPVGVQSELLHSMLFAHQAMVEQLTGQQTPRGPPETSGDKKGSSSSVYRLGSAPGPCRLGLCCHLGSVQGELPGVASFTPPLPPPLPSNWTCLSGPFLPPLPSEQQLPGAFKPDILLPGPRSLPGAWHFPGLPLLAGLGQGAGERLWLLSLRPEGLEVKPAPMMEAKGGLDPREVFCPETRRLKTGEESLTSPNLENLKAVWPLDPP
# Summary of the method: as §1
# ETS2 = target: T8, ETS2 (Homo sapiens, UniProt P15036 1-469); conditions: protein: recombinant; tags: N-terminal GST; dsDNA, one strand shown
# T8 sequence: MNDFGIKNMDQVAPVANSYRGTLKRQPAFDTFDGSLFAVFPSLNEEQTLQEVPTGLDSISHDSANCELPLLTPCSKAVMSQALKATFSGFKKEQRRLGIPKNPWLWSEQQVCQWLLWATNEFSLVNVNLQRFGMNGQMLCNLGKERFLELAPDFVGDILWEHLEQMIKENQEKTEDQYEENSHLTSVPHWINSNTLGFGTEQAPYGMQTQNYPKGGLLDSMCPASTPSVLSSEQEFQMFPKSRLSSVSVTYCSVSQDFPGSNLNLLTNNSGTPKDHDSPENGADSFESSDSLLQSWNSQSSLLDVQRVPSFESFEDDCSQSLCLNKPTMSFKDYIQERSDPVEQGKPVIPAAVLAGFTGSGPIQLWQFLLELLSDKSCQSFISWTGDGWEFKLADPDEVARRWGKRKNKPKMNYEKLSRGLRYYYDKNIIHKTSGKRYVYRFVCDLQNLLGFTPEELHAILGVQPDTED
# Summary of the method: as §1
# SPDEF = target: T9, SPDEF (Homo sapiens, UniProt O95238 1-335); conditions: protein: recombinant; tags: N-terminal GST; dsDNA, one strand shown
# T9 sequence: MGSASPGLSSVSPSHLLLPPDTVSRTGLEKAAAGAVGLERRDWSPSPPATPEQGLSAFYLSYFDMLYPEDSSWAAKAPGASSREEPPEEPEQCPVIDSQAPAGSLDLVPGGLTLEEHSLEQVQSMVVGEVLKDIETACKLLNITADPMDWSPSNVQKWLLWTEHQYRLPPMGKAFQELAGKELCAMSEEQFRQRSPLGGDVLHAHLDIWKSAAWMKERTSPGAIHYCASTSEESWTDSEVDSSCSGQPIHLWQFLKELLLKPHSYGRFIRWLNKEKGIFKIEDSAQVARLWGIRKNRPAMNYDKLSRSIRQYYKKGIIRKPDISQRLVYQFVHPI
# Summary of the method: as §1
# ETV7 = target: T10, ETV7 (Homo sapiens, UniProt Q9Y603 1-341); conditions: protein: recombinant; tags: N-terminal GST; dsDNA, one strand shown
# T10 sequence: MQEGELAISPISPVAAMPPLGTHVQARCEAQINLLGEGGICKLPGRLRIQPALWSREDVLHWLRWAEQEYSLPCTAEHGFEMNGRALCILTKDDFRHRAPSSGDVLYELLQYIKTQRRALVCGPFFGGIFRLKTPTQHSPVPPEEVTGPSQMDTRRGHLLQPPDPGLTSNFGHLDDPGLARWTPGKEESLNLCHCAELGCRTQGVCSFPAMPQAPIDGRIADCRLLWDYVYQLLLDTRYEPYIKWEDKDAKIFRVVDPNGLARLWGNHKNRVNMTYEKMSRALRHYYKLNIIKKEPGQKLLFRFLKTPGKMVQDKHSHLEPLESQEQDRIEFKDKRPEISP
# Summary of the method: as §1
# ELF5 = target: T11, ELF5 (Homo sapiens, UniProt Q9UKW6-2 1-255); conditions: protein: recombinant; tags: N-terminal GST; dsDNA, one strand shown
# T11 sequence: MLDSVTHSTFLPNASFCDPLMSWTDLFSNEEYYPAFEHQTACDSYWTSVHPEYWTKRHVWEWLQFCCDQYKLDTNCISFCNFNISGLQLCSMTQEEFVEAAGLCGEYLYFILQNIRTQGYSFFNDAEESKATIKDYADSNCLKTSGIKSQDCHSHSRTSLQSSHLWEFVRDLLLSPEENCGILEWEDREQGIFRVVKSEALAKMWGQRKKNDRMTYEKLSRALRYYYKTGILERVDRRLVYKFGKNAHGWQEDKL
# Summary of the method: as §1
# ETV3 = target: T12, ETV3 (Homo sapiens, UniProt P41162-2 1-143); conditions: protein: recombinant; tags: N-terminal GST; dsDNA, one strand shown
# T12 sequence: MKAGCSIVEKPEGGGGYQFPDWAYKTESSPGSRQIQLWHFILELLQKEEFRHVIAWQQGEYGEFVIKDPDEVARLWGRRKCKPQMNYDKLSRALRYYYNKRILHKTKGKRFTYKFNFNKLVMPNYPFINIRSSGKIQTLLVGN
# Summary of the method: as §1
# ETV6 = ETV6 (Homo sapiens, UniProt P41212 1-452); conditions: protein: recombinant; tags: N-terminal GST; dsDNA, one strand shown
# Sequence of ETV6 (P41212 whole entry): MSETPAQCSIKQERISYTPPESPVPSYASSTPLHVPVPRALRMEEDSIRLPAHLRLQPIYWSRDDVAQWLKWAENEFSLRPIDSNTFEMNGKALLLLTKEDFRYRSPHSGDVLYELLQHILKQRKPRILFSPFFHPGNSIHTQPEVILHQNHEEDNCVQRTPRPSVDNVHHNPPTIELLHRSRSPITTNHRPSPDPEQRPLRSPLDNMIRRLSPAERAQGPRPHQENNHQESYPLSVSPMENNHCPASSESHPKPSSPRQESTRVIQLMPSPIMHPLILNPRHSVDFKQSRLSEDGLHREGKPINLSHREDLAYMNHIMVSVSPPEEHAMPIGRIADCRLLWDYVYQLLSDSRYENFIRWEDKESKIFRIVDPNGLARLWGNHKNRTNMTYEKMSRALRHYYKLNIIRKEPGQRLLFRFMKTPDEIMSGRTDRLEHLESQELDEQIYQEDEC
# Summary of the method: as §1
sequence,measurement,setting,value
TCATCT,binding signal,FEV,"1.08 fold enrichment (6-mer frequency, TF over GST control)"
same,binding signal,ETV5,"1.19 fold enrichment (6-mer frequency, TF over GST control)"
same,binding signal,HSF1,"1.44 fold enrichment (6-mer frequency, TF over GST control)"
same,binding signal,SPIC,"1.32 fold enrichment (6-mer frequency, TF over GST control)"
same,binding signal,ELF4,"1.18 fold enrichment (6-mer frequency, TF over GST control)"
same,binding signal,ELK4,"1.59 fold enrichment (6-mer frequency, TF over GST control)"
same,binding signal,ETV2,"1.38 fold enrichment (6-mer frequency, TF over GST control)"
same,binding signal,ELF3,"1.37 fold enrichment (6-mer frequency, TF over GST control)"
same,binding signal,CRX,"1.5 fold enrichment (6-mer frequency, TF over GST control)"
same,binding signal,ETV1,"1.15 fold enrichment (6-mer frequency, TF over GST control)"
same,binding signal,ERF,"1.21 fold enrichment (6-mer frequency, TF over GST control)"
same,binding signal,ETV3L,"1.22 fold enrichment (6-mer frequency, TF over GST control)"
same,binding signal,ETS2,"1.2 fold enrichment (6-mer frequency, TF over GST control)"
same,binding signal,SPDEF,"1.07 fold enrichment (6-mer frequency, TF over GST control)"
same,binding signal,ETV7,"1.14 fold enrichment (6-mer frequency, TF over GST control)"
same,binding signal,ELF5,"1.17 fold enrichment (6-mer frequency, TF over GST control)"
same,binding signal,ETV3,"1.19 fold enrichment (6-mer frequency, TF over GST control)"
same,binding signal,ETV6,"1.22 fold enrichment (6-mer frequency, TF over GST control)"
